From PubChem BioAssay (NCATS)
Inconclusive results are not listed. The source made the active and inactive calls. Unless noted, calls follow the shape of the dose curve; as a rule, active = well fitted curve in the direction sought with a large enough effect; inconclusive = small, poorly fitted or top-dose-only effect, or another doubt; inactive = no such curve, though single readings can be large; an effect the other way counts as inactive or inconclusive.

How the values were obtained:
[1] = target: Glucocorticoid receptor (Homo sapiens) (UniProt P04150); experiment: GR-GFP Redistribution (AID 450;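 active = compounds whose dose series gives a full or clear partial fitted curve of increased nuclear translocation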; also: potency is read from the fitted curve at half-maximal effect)
Glucocorticoid receptor (Homo sapiens), sequence (P04150 whole entry, looked up, the tested form may be a part): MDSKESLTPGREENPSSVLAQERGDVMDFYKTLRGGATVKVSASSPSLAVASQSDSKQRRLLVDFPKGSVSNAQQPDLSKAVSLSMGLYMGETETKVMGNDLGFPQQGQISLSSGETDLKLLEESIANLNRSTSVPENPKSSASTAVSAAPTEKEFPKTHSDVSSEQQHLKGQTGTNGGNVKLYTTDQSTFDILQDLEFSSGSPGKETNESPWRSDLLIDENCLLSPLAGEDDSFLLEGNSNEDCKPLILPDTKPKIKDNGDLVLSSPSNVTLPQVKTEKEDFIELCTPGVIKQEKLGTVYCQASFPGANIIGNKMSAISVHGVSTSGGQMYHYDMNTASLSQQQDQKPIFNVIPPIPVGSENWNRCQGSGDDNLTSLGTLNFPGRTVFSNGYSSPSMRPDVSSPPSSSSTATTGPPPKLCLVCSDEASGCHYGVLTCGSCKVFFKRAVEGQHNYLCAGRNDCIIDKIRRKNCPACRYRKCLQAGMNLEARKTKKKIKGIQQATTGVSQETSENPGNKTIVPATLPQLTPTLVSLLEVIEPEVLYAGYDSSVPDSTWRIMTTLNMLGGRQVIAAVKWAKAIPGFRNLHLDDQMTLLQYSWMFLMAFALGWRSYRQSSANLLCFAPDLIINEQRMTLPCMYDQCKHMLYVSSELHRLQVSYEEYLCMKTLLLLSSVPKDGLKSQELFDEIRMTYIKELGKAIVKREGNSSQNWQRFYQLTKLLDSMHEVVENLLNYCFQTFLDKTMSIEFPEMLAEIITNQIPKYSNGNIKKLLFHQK

[2] = target: Glucocorticoid receptor (Homo sapiens) (UniProt P04150); experiment: GR-EFC Redistribution (AID 451; calls by dose curve; also: potency is read from the fitted curve at half-maximal effect); conditions: CHO-K1 GR-EFC translocation, beta-gal luminescence, 2 h
Summary of the method: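 CHO-K1 cells expressing nuclear EA and GR-ED fragments of b-gal; compounds titrated up to 46 uM final, 2 h at 37 C. GR nuclear translocation read as complemented b-gal luminescence after 1 h RT detection.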

[3] = target: Mitogen-activated protein kinase 10 (Mus musculus) (UniProt Q61831); experiment: JNK3 AlphaScreen Assay (AID 530; active = well fitted curve in either direction with a large enough effect, not every such curve was filed as active;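 also: kinase came from lysate of stimulated human HepG2 cells; signal reports phosphorylation of biotinylated GST-cJun 1-79 at Ser73 with 10 µM ATP; % is scaled to controls: 0 for no effect and ±100 for the full control effect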)
Summary of the method: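 Pre-activated (IL-1β/TNFα) JNK3 in HepG2 lysates phosphorylates biotin-GST-cJun(1-79), 10 uM ATP; anti-phospho-cJun(Ser73) AlphaScreen read at room temperature, pH 7.6 Tris buffer. Compounds pre-incubated 15 min as titrations.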

[4] = target: ATP-dependent 6-phosphofructokinase (Trypanosoma brucei brucei) (UniProt O15648); experiment: qHTS Assay to Find Inhibitors of T. brucei phosphofructokinase: hit validation (AID 492961);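 also: luminescence reports ADP formed as PFK phosphorylates fructose-6-phosphate with ATP; % is scaled to controls: 0 for no effect and ±100 for the full control effect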
ATP-dependent 6-phosphofructokinase (Trypanosoma brucei brucei), sequence (O15648 whole entry, looked up): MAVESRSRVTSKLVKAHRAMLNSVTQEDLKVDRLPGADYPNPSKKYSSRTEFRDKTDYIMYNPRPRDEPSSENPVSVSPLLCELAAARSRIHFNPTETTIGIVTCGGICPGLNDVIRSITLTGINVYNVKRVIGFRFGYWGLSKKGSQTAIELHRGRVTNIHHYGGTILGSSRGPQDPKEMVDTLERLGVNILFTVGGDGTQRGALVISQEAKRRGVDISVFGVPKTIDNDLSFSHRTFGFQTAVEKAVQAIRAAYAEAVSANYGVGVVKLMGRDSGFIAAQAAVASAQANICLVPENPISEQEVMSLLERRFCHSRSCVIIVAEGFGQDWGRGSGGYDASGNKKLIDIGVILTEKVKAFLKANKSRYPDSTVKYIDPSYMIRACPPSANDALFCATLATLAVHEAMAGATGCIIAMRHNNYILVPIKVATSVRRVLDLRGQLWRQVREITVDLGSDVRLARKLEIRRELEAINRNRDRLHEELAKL
Summary of the method: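 Compounds titrated; %activity normalized to 0x and 1x enzyme controls, curve-fitted. Readout: ADP-Glo luminescence after 45 min room-temperature reaction of 1.25 nM PFK, 0.1 mM ATP, 0.5 mM F6P, pH 8.0.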

[5] = target: DNA dC->dU-editing enzyme APOBEC-3G (Homo sapiens) (UniProt Q9HC16); experiment: qHTS for inhibitors of Vif-A3G interactions: Validation (AID 588379); also: 0% is about no effect
DNA dC->dU-editing enzyme APOBEC-3G (Homo sapiens), sequence (Q9HC16 whole entry, looked up): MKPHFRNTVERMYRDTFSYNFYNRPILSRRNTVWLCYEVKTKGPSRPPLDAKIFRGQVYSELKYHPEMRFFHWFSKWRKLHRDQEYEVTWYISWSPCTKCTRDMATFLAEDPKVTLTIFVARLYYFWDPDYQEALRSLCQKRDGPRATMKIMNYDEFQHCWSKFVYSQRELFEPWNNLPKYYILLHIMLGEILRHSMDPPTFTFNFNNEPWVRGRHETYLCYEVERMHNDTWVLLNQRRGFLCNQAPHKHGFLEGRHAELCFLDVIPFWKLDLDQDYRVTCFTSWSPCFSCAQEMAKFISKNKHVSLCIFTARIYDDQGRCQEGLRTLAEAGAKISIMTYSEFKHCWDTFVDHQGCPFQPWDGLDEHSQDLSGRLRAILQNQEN
Summary of the method: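 HeLa cells stably expressing Vif and A3G-eYFP, 700 cells/well, incubated overnight at 37 deg C, then exposed to compound overnight at 37 deg C. Inhibition of Vif-mediated degradation read as increased yellow fluorescence (Ex 488/Em 500-530) by laser-scanning cytometry.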

[6] = target: Luciferin 4-monooxygenase (Photinus pyralis) (UniProt P08659); experiment: Biochemical firefly luciferase enzyme assay for NPC (AID 624030);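 also: purified P. pyralis luciferase at 10 nM with luciferin and ATP substrate; 0% = DMSO and -100% = full luciferase inhibition by PTC124 control; nearly all actives have a fitted effect of over 70% in size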
Luciferin 4-monooxygenase (Photinus pyralis), sequence (P08659 whole entry, looked up): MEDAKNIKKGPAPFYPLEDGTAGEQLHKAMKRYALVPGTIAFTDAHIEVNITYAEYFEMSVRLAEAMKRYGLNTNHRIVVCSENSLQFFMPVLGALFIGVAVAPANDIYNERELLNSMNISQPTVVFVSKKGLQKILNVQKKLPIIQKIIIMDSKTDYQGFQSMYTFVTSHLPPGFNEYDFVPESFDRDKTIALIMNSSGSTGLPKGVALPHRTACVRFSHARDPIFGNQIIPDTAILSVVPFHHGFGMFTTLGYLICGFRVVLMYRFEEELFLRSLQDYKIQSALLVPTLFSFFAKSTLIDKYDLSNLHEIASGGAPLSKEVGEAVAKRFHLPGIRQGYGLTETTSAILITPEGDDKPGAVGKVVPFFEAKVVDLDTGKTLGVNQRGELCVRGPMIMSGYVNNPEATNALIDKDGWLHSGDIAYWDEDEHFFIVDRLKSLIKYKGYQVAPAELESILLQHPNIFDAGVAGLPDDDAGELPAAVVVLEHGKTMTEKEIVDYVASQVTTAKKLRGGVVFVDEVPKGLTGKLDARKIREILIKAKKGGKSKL
Summary of the method: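 Purified P. pyralis luciferase at 10 nM in 50 mM Tris Acetate (final), luminescence read within 5 minutes of enzyme addition to compounds. Activity normalised to PTC124 versus DMSO; concentration-response curves classed by r2, magnitude and activity.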

[7] = S16 Schwann cell viability assay (CellTiter-Glo assay) (AID 624031);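 also: cellular ATP luminescence as a viability measure; plate controls were DMSO-treated cells for no effect and cell-free wells for full effect; nearly all actives have a fitted effect of over 70% in size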
Summary of the method: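 Native S16 Schwann cells (rat), serum-containing medium, overnight attachment then 24 h drug exposure at 37 °C/5% CO2. CellTiter-Glo ATP signal; normalized to cell-free and vehicle wells.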

[8] = S16 Schwann cell PMP22 intronic element firefly luciferase assay (AID 624032);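 also: plate controls were DMSO for no effect and PTC124 positive control mean for full effect; nearly all actives have a fitted effect of over 30% in size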
Summary of the method: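 Rat S16 Schwann cells stably carrying firefly luciferase driven by a PMP22 intronic element, in 10% FBS, treated 24 h at 37 C. ONE-Glo luminescence normalized to PTC124 control and DMSO (0%); curves classed by r2, magnitude and activity.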

[9] = S16 Schwann cell PMP22 intronic element beta-lactamase assay (AID 624044; calls by dose curve;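 also: 0% = DMSO and -100% = potassium clavulanate positive control; nearly all actives have a fitted effect of over 15% in size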); conditions: S16 rat Schwann cells, PMP22 element beta-lactamase FRET, 24 h; ratio activity, negative = inhibition: at 38.3 µM (top of the series)
Summary of the method: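 Rat S16 Schwann cells with beta-Lac driven by a PMP22 intronic element, compound-treated 24 h at 37 °C. LiveBLAzer FRET B/G read: 460 nm normalized to potassium clavulanate vs DMSO; 535 nm FRET as viability; concentration-effect curves classified.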

[10] = qHTS profiling for inhibitors of Plasmodium falciparum proliferation (AID 504749); also: nearly all actives have a fitted effect of over 60% in size; also: potency is read from the fitted curve at half-maximal effect;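 as to activity, negative = inhibition: 0% = DMSO vehicle and full inhibition = artemisinin control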; conditions: P. falciparum in erythrocytes, SYBR Green DNA, 72 h, at 28.7 µM (top of the series)
Summary of the method: (§1)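 P. falciparum-infected erythrocytes (0.3% parasitemia, 2.5% hematocrit) incubated with compound 72 h at 37 C, 5% CO2. Parasite DNA detected by SYBR Green after lysis, overnight at room temperature; normalised to 0.29 uM artemisinin and DMSO.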

3D7 = experiment: as above; conditions: P. falciparum in erythrocytes, SYBR Green DNA, 72 h; series mostly up to 28.7 µM
Summary of the method: as §1

C2A = experiment: as above; conditions: P. falciparum in erythrocytes, SYBR Green DNA, 72 h; series mostly up to 28.7 µM
Summary of the method: as §1

CP191 = experiment: as above; conditions: P. falciparum in erythrocytes, SYBR Green DNA, 72 h; series mostly up to 28.7 µM
Summary of the method: as §1

CP192 = experiment: as above; conditions: P. falciparum in erythrocytes, SYBR Green DNA, 72 h; series mostly up to 28.7 µM
Summary of the method: as §1

CP217 = experiment: as above; conditions: P. falciparum in erythrocytes, SYBR Green DNA, 72 h; series mostly up to 28.7 µM
Summary of the method: as §1

CP237 = experiment: as above; conditions: P. falciparum in erythrocytes, SYBR Green DNA, 72 h; series mostly up to 28.7 µM
Summary of the method: as §1

CP250 = experiment: as above; conditions: P. falciparum in erythrocytes, SYBR Green DNA, 72 h; series mostly up to 28.7 µM
Summary of the method: as §1

CP256 = experiment: as above; conditions: P. falciparum in erythrocytes, SYBR Green DNA, 72 h; series mostly up to 28.7 µM
Summary of the method: as §1

CP262 = experiment: as above; conditions: P. falciparum in erythrocytes, SYBR Green DNA, 72 h; series mostly up to 28.7 µM
Summary of the method: as §1

CP268 = experiment: as above; conditions: P. falciparum in erythrocytes, SYBR Green DNA, 72 h; series mostly up to 28.7 µM
Summary of the method: as §1

CP269 = experiment: as above; conditions: P. falciparum in erythrocytes, SYBR Green DNA, 72 h; series mostly up to 28.7 µM
Summary of the method: as §1

CP297 = experiment: as above; conditions: P. falciparum in erythrocytes, SYBR Green DNA, 72 h; series mostly up to 28.7 µM
Summary of the method: as §1

CP315 = experiment: as above; conditions: P. falciparum in erythrocytes, SYBR Green DNA, 72 h; series mostly up to 28.7 µM
Summary of the method: as §1

CP329 = experiment: as above; conditions: P. falciparum in erythrocytes, SYBR Green DNA, 72 h; series mostly up to 28.7 µM
Summary of the method: as §1

DIV14 = experiment: as above; conditions: P. falciparum in erythrocytes, SYBR Green DNA, 72 h; series mostly up to 28.7 µM
Summary of the method: as §1

DIV17 = experiment: as above; conditions: P. falciparum in erythrocytes, SYBR Green DNA, 72 h; series mostly up to 28.7 µM
Summary of the method: as §1

Dd2 = experiment: as above; conditions: P. falciparum in erythrocytes, SYBR Green DNA, 72 h; series mostly up to 28.7 µM
Summary of the method: as §1

ECU = experiment: as above; conditions: P. falciparum in erythrocytes, SYBR Green DNA, 72 h; series mostly up to 28.7 µM
Summary of the method: as §1

FAB9 = experiment: as above; conditions: P. falciparum in erythrocytes, SYBR Green DNA, 72 h; series mostly up to 28.7 µM
Summary of the method: as §1

GB4 = experiment: as above; conditions: P. falciparum in erythrocytes, SYBR Green DNA, 72 h; series mostly up to 28.7 µM
Summary of the method: as §1

HB3 = experiment: as above; conditions: P. falciparum in erythrocytes, SYBR Green DNA, 72 h; series mostly up to 28.7 µM
Summary of the method: as §1

JCK = experiment: as above; conditions: P. falciparum in erythrocytes, SYBR Green DNA, 72 h; series mostly up to 28.7 µM
Summary of the method: as §1

PAD = experiment: as above; conditions: P. falciparum in erythrocytes, SYBR Green DNA, 72 h; series mostly up to 28.7 µM
Summary of the method: as §1

PC49 = experiment: as above; conditions: P. falciparum in erythrocytes, SYBR Green DNA, 72 h; series mostly up to 28.7 µM
Summary of the method: as §1

TAB113 = experiment: as above; conditions: P. falciparum in erythrocytes, SYBR Green DNA, 72 h; series mostly up to 28.7 µM
Summary of the method: as §1

W2 = experiment: as above; conditions: P. falciparum in erythrocytes, SYBR Green DNA, 72 h; series mostly up to 28.7 µM
Summary of the method: as §1

[11] = target: 3',5'-cyclic-AMP phosphodiesterase 4B (Homo sapiens) (UniProt Q07343); experiment: qHTS Assay for Inhibitors of PDE-IV (AID 607; active = well fitted activation curve with a large enough effect in the main read-out, with a control signal flat, not every such curve was filed as active; also: % of control where 0% means no effect)
3',5'-cyclic-AMP phosphodiesterase 4B (Homo sapiens), sequence (Q07343 whole entry, looked up): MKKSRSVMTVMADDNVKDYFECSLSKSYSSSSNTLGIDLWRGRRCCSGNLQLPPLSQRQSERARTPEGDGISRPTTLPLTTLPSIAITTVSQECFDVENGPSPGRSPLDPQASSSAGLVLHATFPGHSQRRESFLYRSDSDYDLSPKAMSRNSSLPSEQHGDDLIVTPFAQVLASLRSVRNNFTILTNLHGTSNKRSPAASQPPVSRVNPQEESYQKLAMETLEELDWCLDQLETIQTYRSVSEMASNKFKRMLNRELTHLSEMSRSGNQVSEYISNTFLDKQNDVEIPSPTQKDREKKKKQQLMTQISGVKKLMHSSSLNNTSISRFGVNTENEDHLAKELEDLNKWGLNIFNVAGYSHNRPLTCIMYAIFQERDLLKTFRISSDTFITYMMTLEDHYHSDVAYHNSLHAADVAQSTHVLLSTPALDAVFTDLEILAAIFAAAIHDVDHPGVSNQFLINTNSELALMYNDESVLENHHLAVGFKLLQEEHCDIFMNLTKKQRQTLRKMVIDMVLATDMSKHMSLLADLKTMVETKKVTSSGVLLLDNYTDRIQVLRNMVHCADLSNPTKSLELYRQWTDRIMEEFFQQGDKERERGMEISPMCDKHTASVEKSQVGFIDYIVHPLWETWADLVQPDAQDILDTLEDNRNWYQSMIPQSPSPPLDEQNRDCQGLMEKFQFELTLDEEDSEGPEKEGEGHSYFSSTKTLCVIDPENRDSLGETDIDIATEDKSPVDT
Summary of the method: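 ACTOne HEK293 cells carry a modified cAMP-gated CNG channel and express endogenous PDE4; plated 1000 cells/well, compounds up to 22.9 uM final. Membrane-potential dye fluorescence (ex 535/em 590) was read; parental cells received 10 uM forskolin + 100 uM RO 20-1724.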

[12] = target: Cytochrome P450 2C9 (Homo sapiens) (UniProt P11712); experiment: qHTS Assay for Inhibitors and Substrates of Cytochrome P450 2C9 (AID 883); also: potency is read from the fitted curve at half-maximal effect; nearly all actives have a fitted effect of over 60% in size
Cytochrome P450 2C9 (Homo sapiens), sequence (P11712 whole entry, looked up): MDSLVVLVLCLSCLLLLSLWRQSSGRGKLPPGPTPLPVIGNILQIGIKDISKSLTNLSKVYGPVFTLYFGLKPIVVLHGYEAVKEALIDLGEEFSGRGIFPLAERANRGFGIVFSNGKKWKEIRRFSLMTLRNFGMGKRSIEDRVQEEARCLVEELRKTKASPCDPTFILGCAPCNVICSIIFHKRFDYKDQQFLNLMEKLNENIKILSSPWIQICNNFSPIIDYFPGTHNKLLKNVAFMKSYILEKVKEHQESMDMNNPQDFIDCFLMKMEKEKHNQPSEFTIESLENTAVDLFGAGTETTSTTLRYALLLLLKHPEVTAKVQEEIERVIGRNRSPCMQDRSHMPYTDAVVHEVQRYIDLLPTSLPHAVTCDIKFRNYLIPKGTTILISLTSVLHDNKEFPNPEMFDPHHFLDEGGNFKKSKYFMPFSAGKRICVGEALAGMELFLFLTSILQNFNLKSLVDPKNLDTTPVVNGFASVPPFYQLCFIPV
Summary of the method: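 Human CYP2C9 (10nM) with Luciferin-H at 100uM (its KM) in 25mM KPO4; compound preincubated 10 min at 37C, then NADPH regeneration for 60 min at 37C. Luciferin read by luminescence after detection reagent; normalized to 57uM sulphaphenazole as full inhibition.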

[13] = target: Cytochrome P450 3A4 (Homo sapiens) (UniProt P08684); experiment: qHTS Assay for Inhibitors and Substrates of Cytochrome P450 3A4 (AID 884); also: potency is read from the fitted curve at half-maximal effect; nearly all actives have a fitted effect of over 50% in size
Cytochrome P450 3A4 (Homo sapiens), sequence (P08684 whole entry, looked up): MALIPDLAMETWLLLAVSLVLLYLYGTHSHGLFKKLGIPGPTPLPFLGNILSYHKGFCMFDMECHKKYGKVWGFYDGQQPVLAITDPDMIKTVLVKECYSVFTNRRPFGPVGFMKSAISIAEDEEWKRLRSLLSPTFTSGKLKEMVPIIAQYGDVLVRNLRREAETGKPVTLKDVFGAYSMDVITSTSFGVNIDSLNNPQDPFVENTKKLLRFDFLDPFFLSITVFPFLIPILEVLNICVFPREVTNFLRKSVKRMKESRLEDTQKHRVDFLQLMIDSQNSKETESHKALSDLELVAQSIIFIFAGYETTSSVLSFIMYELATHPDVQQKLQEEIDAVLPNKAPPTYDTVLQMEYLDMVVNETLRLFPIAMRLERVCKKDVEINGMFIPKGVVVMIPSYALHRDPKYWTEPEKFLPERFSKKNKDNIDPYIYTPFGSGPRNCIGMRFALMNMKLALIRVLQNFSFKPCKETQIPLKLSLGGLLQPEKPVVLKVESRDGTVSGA
Summary of the method: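 20 nM human CYP3A4 with 25 uM Luciferin-PPXE (at KM) in 200 mM KPO4, preincubated 10 min with compound; NADPH regeneration started a 60 min RT reaction. Luciferin detected by luminescence, normalized to 57 uM ketoconazole as full inhibition.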

[14] = target: Cytochrome P450 3A4 (Homo sapiens) (UniProt P08684); experiment: qHTS Assay for Activators of Cytochrome P450 3A4 (AID 885); also: nearly all actives have a fitted effect of over 65% in size
Summary of the method: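 20nM CYP3A4 + 25uM Luciferin-PPXE (=KM), 200mM KPO4; cpd 10 min RT; NADPH regen, 60 min RT; stop w/ detection buffer, 20 min; luminescence. Normalized to 57 uM ketoconazole.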

[15] = target: Cytochrome P450 2D6 (Homo sapiens) (UniProt P10635); experiment: qHTS Assay for Inhibitors and Substrates of Cytochrome P450 2D6 (AID 891); also: nearly all actives have a fitted effect of over 60% in size; also: potency is read from the fitted curve at half-maximal effect
Cytochrome P450 2D6 (Homo sapiens), sequence (P10635 whole entry, looked up): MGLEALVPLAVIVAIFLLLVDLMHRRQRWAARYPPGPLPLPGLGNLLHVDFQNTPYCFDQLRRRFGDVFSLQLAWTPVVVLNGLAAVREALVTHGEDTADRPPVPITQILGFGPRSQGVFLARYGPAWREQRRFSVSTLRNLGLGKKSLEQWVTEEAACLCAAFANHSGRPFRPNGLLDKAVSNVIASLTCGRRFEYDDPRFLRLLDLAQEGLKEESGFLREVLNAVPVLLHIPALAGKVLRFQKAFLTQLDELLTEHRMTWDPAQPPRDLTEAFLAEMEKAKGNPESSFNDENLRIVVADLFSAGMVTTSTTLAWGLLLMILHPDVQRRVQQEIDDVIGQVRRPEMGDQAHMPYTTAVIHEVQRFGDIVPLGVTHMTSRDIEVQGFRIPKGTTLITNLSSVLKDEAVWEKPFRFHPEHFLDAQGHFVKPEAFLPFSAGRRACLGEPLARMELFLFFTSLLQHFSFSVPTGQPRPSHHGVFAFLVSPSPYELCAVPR
Summary of the method: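 Human CYP2D6 (5 nM) with 30 uM Luciferin-ME EGE (at Km) in 100 mM KPO4, compound preincubated 10 min, then NADPH regeneration system for 60 min at room temperature. Luciferin read by luminescence; normalized to 1.43 uM quinidine.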

[16] = target: Cytochrome P450 2C19 (Homo sapiens) (UniProt P33261); experiment: qHTS Assay for Inhibitors and Substrates of Cytochrome P450 2C19 (AID 899); also: nearly all actives have a fitted effect of over 60% in size; also: potency is read from the fitted curve at half-maximal effect; as to activity, negative = inhibition: % is scaled to controls: 0 for no effect and ±100 for the full control effect
Cytochrome P450 2C19 (Homo sapiens), sequence (P33261 whole entry, looked up): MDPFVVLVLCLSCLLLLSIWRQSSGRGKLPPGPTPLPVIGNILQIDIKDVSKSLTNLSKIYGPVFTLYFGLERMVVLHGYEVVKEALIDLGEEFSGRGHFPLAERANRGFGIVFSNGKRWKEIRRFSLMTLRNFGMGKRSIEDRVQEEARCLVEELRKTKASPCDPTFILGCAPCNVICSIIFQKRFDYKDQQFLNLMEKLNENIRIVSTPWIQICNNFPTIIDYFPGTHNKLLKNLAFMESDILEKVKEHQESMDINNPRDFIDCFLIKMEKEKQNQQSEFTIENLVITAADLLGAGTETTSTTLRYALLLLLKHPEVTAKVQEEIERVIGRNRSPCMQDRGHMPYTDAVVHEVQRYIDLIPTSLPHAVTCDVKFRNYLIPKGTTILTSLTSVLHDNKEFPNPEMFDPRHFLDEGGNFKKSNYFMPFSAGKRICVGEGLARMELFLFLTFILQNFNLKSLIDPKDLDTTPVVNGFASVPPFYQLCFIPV
Summary of the method: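 5 nM human CYP2C19 with 10uM Luciferin-H EGE (at KM) in 50mM KPO4, compound preincubated 10 min at 37C, then NADPH regeneration for 60 min at 37C. Luciferin read by luminescence after detection reagent; normalized to 57uM ketoconazole as full inhibition.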

C[C@@](Cc1ccccc1)(NC(=O)CN)c1ccccc1
active: Potency (CP237) 5.62 µM | Potency (CP297) 9.53 µM | Potency (DIV14) 3.79 µM | Potency (DIV17) 4.78 µM | Potency (Dd2) 12.6 µM | Potency (GB4) 8.49 µM | Potency (PC49) 3.55 µM | Potency (W2) 3.79 µM
inactive: Potency [1] > 46 µM | Potency [2] > 46 µM | Potency [3] | Potency [4] | outcome [5] | Potency [6] | Potency [7] | Potency [8] | Potency [9] | activity, negative = inhibition ([10]; parasite line A) 17.9% | activity, negative = inhibition ([10]; parasite line B) 2.96% | Potency (3D7) | Potency (C2A) | Potency (CP191) | Potency (CP192) | Potency (CP217) | Potency (CP250) | Potency (CP256) | Potency (CP262) | Potency (CP268) | Potency (CP269) | Potency (CP315) | Potency (CP329) | Potency (ECU) | Potency (FAB9) | Potency (HB3) | Potency (JCK) | Potency (PAD) | Potency (TAB113)

Oc1c(Cl)cc(Cl)cc1CNc1ccc(Br)cn1
inactive: Potency [1] > 20.6 µM

CC1(C)Cc2c(C#N)c(N3CCN(C(=O)c4ccco4)CC3)nc(Cc3ccccc3)c2CO1
inactive: Potency [1] > 20.6 µM

C[C@@H]1C(=O)O[C@H]2[C@@H](O)[C@@]34[C@H]5C[C@H](C(C)(C)C)[C@@]36[C@H](OC(=O)[C@@H]6O)O[C@@]4(C(=O)O5)[C@@]12O
inactive: Potency [1] > 46 µM | Potency [2] > 46 µM | Potency [11]

O=C1C[C@H](c2ccccc2)Oc2cc(O)cc(O)c21
inactive: Potency [1] > 46 µM | Potency [2] > 46 µM | Potency [11] | Potency [14] | outcome [5]
active: Potency [12] 12.6 µM | Potency [13] 12.6 µM | Potency [15] 20 µM | Potency [16] 0.631 µM

COc1ccc(-c2coc3ccc(O[C@@H]4O[C@@H](COC(C)=O)[C@@H](OC(C)=O)[C@@H](OC(C)=O)[C@H]4OC(C)=O)cc3c2=O)cc1
inactive: Potency [1] > 46 µM | Potency [2] > 46 µM | Potency [3] | Potency [11] | Potency [15] | Potency [16]
